The supplement of paper PMC11624193, “Coupling cellular drug-target engagement to downstream pharmacology with CeTEAM” (Nature Communications, 2024)

These molecules were tested against PARP1 L713F-nLuc biosensor (HCT116) (UniProt P09874) (assay: PARP1 L713F-nLuc/akaLuc ratio relative to DMSO control (biosensor stabilization) (fold change); higher = more PARP1 biosensor stabilization (target engagement / stabilizer), active = hit call of the paper). Conditions: stock concentration (mM; final µM = stock mM x 1): 10; 24 h;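 active = log2 fold change beyond 2 SD from the library mean after excluding viability outliers; inactive = within 2 SD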.
Sequence of PARP1 L713F-nLuc biosensor (HCT116) (P09874 whole entry L713F, looked up): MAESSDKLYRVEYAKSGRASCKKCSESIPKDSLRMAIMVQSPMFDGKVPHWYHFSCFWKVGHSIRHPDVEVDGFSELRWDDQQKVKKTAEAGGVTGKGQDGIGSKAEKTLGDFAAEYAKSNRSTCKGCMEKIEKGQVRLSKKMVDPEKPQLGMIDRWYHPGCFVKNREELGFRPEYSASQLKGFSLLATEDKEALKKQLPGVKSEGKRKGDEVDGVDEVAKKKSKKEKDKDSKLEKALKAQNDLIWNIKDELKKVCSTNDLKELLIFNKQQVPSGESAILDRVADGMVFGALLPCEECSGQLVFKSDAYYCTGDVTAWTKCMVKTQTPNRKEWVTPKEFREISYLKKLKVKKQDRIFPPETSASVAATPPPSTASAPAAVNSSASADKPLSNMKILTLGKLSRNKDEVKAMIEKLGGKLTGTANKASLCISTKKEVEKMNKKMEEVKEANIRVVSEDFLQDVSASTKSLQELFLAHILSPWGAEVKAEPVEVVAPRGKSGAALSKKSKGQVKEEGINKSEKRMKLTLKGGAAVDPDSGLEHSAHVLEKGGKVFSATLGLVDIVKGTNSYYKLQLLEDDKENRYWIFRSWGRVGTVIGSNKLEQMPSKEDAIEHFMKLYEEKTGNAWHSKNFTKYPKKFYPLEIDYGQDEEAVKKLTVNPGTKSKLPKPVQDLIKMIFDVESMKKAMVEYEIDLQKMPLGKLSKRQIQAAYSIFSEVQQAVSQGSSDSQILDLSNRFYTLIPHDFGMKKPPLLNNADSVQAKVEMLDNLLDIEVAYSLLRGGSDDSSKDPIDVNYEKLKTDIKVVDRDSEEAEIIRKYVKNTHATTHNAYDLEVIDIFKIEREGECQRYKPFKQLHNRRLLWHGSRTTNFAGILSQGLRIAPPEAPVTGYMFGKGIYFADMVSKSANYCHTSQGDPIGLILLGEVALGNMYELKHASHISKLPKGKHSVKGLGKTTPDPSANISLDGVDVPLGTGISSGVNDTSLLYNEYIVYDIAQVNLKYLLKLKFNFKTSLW
In the case of `CCNC(=O)NCCSC[C@H]1O[C@@H](n2cnc3c(N)ncnc32)[C@H](O)[C@@H]1O`, the “PARP1 L713F-nLuc/akaLuc ratio” value was 0.751 (inactive).
For `Cn1cncc1[C@@](N)(c1ccc(Cl)cc1)c1ccc2c(c1)c(-c1cccc(Cl)c1)cc(=O)n2C` [Tipifarnib], the “PARP1 L713F-nLuc/akaLuc ratio” value was 0.456 (inactive).
In the case of `Cc1cnc(Nc2ccc(OCCN3CCCC3)cc2)nc1Nc1cccc(S(=O)(=O)NC(C)(C)C)c1`, the “PARP1 L713F-nLuc/akaLuc ratio” value was 0.333 (active).
For `C/C(=N\NC(=O)c1cccc(S(=O)(=O)N2CCN(C)CC2)c1)c1cc(Cl)ccc1O` [Seclidemstat], the “PARP1 L713F-nLuc/akaLuc ratio” value was 0.552 (inactive).
In the case of `CNCCN1CCC(OCc2ccccc2)CC1`, the “PARP1 L713F-nLuc/akaLuc ratio” value was 0.908 (inactive).
`NC(=O)c1ccccc1Nc1ccccc1` was tested, and the “PARP1 L713F-nLuc/akaLuc ratio” value was 0.795 (inactive).
`COc1ccccc1C(=O)Nc1cc2c(cc1N1CCCC1)n(C)c(=O)n2C` was tested, and the “PARP1 L713F-nLuc/akaLuc ratio” value was 0.797 (inactive).
